From the supplement of paper PMC4466140

What was measured:
Experiment in all cases: SPOT peptide array binding signal intensity (averaged, normalized) (arbitrary units (background-subtracted, floor 0; scale differs between SH3 domains)); higher = stronger binding of the SH3 domain to the peptide
[1] = target: AgAbp1
Method: (§1)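 GST-tagged SH3 domains from S. cerevisiae (Sc), A. gossypii (Ag), C. albicans (Ca) and S. pombe (Sp) were incubated at 10 ug/ml overnight at 4 C on cellulose SPOT membranes carrying 292 synthetic 15-mer peptides mined from the S. cerevisiae proteome (cysteines replaced by serines). Binding was detected with anti-GST antibody, HRP secondary and chemiluminescence, quantified with Genespotter, and reported as normalized spot intensities averaged over biological replicates.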

[2] = target: AgBbc1
Method: as §1

[3] = target: AgBem1-D1
Method: as §1

[4] = target: AgBzz1-D1
Method: as §1

[5] = target: AgBzz1-D2
Method: as §1

[6] = target: AgCyk3
Method: as §1

[7] = target: AgFus1
Method: as §1

[8] = target: AgHof1
Method: as §1

[9] = target: AgHse1
Method: as §1

[10] = target: AgLsb1
Method: as §1

[11] = target: AgLsb4
Method: as §1

[12] = target: AgMyo5
Method: as §1

[13] = target: AgNbp2
Method: as §1

[14] = target: AgRvs167
Method: as §1

[15] = target: AgSho1
Method: as §1

[16] = target: AgSla1-D1-D2
Method: as §1

[17] = target: AgSla1-D3
Method: as §1

[18] = target: CaAbp1-D1
Method: as §1

[19] = target: CaAbp1-D2
Method: as §1

[20] = target: CaBbc1
Method: as §1

[21] = target: CaBem1-D1
Method: as §1

[22] = target: CaBzz1-D1
Method: as §1

[23] = target: CaBzz1-D2
Method: as §1

[24] = target: CaCyk3
Method: as §1

[25] = target: CaFus1
Method: as §1

[26] = target: CaHof1
Method: as §1

[27] = target: CaHse1
Method: as §1

[28] = target: CaLsb1
Method: as §1

[29] = target: CaLsb4
Method: as §1

[30] = target: CaMyo5
Method: as §1

[31] = target: CaNbp2
Method: as §1

[32] = target: CaRvs167
Method: as §1

[33] = target: CaRvs167-3
Method: as §1

[34] = target: CaSho1
Method: as §1

[35] = target: CaSla1-D1-D2
Method: as §1

[36] = target: CaSla1-D3
Method: as §1

[37] = target: ScAbp1
Method: as §1

[38] = target: ScBbc1
Method: as §1

[39] = target: ScBem1-D1
Method: as §1

[40] = target: ScBzz1-D1
Method: as §1

[41] = target: ScBzz1-D2
Method: as §1

[42] = target: ScCyk3
Method: as §1

[43] = target: ScFus1
Method: as §1

[44] = target: ScHof1
Method: as §1

[45] = target: ScHse1
Method: as §1

[46] = target: ScLsb1
Method: as §1

[47] = target: ScLsb2
Method: as §1

[48] = target: ScLsb3
Method: as §1

[49] = target: ScLsb4
Method: as §1

[50] = target: ScMyo3
Method: as §1

[51] = target: ScMyo5
Method: as §1

[52] = target: ScNbp2
Method: as §1

[53] = target: ScPex13
Method: as §1

[54] = target: ScRvs167
Method: as §1

[55] = target: ScSho1
Method: as §1

[56] = target: ScSla1-D1-D2
Method: as §1

[57] = target: ScSla1-D3
Method: as §1

[58] = target: SpAbp1-D1
Method: as §1

[59] = target: SpBbc1
Method: as §1

[60] = target: SpBzz1-D1
Method: as §1

[61] = target: SpBzz1-D2
Method: as §1

[62] = target: SpCyk3
Method: as §1

[63] = target: SpHof1
Method: as §1

[64] = target: SpHof1-2
Method: as §1

[65] = target: SpHof1-3
Method: as §1

[66] = target: SpHse1
Method: as §1

[67] = target: SpLsb1
Method: as §1

[68] = target: SpLsb4
Method: as §1

[69] = target: SpMyo1
Method: as §1

[70] = target: SpNbp2
Method: as §1

[71] = target: SpPex13
Method: as §1

[72] = target: SpRvs167
Method: as §1

[73] = target: SpSla1-D1-D2
Method: as §1

[74] = target: SpSla1-D3
Method: as §1

LASNSPPVYPKRIRH
SPOT peptide array binding signal intensity [1]: 45
SPOT peptide array binding signal intensity [2]: 18.2
SPOT peptide array binding signal intensity [3]: ≤ 0
SPOT peptide array binding signal intensity [4]: 59
SPOT peptide array binding signal intensity [5]: 6
SPOT peptide array binding signal intensity [6]: ≤ 0
SPOT peptide array binding signal intensity [7]: ≤ 0
SPOT peptide array binding signal intensity [8]: ≤ 0
SPOT peptide array binding signal intensity [9]: 3.5
SPOT peptide array binding signal intensity [10]: 2.5
SPOT peptide array binding signal intensity [11]: 196
SPOT peptide array binding signal intensity [12]: ≤ 0
SPOT peptide array binding signal intensity [13]: ≤ 0
SPOT peptide array binding signal intensity [14]: 4.17
SPOT peptide array binding signal intensity [15]: ≤ 0
SPOT peptide array binding signal intensity [16]: 2
SPOT peptide array binding signal intensity [17]: ≤ 0
SPOT peptide array binding signal intensity [18]: 93
SPOT peptide array binding signal intensity [19]: 47.5
SPOT peptide array binding signal intensity [20]: 400
SPOT peptide array binding signal intensity [21]: 6
SPOT peptide array binding signal intensity [22]: 165
SPOT peptide array binding signal intensity [23]: 44.8
SPOT peptide array binding signal intensity [24]: ≤ 0
SPOT peptide array binding signal intensity [25]: ≤ 0
SPOT peptide array binding signal intensity [26]: 0.25
SPOT peptide array binding signal intensity [27]: ≤ 0
SPOT peptide array binding signal intensity [28]: ≤ 0
SPOT peptide array binding signal intensity [29]: 771
SPOT peptide array binding signal intensity [30]: ≤ 0
SPOT peptide array binding signal intensity [31]: ≤ 0
SPOT peptide array binding signal intensity [32]: 4.17
SPOT peptide array binding signal intensity [33]: 2.25
SPOT peptide array binding signal intensity [34]: 3
SPOT peptide array binding signal intensity [35]: 56
SPOT peptide array binding signal intensity [36]: ≤ 0
SPOT peptide array binding signal intensity [37]: 39.5
SPOT peptide array binding signal intensity [38]: 16.8
SPOT peptide array binding signal intensity [39]: ≤ 0
SPOT peptide array binding signal intensity [40]: ≤ 0
SPOT peptide array binding signal intensity [41]: 19
SPOT peptide array binding signal intensity [42]: 1
SPOT peptide array binding signal intensity [43]: ≤ 0
SPOT peptide array binding signal intensity [44]: 0.75
SPOT peptide array binding signal intensity [45]: ≤ 0
SPOT peptide array binding signal intensity [46]: 46.5
SPOT peptide array binding signal intensity [47]: 10
SPOT peptide array binding signal intensity [48]: 1560
SPOT peptide array binding signal intensity [49]: 45.5
SPOT peptide array binding signal intensity [50]: ≤ 0
SPOT peptide array binding signal intensity [51]: ≤ 0
SPOT peptide array binding signal intensity [52]: ≤ 0
SPOT peptide array binding signal intensity [53]: 56.5
SPOT peptide array binding signal intensity [54]: 7.67
SPOT peptide array binding signal intensity [55]: 27.5
SPOT peptide array binding signal intensity [56]: 11
SPOT peptide array binding signal intensity [57]: ≤ 0
SPOT peptide array binding signal intensity [58]: 18.5
SPOT peptide array binding signal intensity [59]: ≤ 0
SPOT peptide array binding signal intensity [60]: 248
SPOT peptide array binding signal intensity [61]: ≤ 0
SPOT peptide array binding signal intensity [62]: ≤ 0
SPOT peptide array binding signal intensity [63]: 1.5
SPOT peptide array binding signal intensity [64]: 1
SPOT peptide array binding signal intensity [65]: 2.75
SPOT peptide array binding signal intensity [66]: ≤ 0
SPOT peptide array binding signal intensity [67]: 257
SPOT peptide array binding signal intensity [68]: 1810
SPOT peptide array binding signal intensity [69]: ≤ 0
SPOT peptide array binding signal intensity [70]: 0.5
SPOT peptide array binding signal intensity [71]: ≤ 0
SPOT peptide array binding signal intensity [72]: 3.5
SPOT peptide array binding signal intensity [73]: ≤ 0
SPOT peptide array binding signal intensity [74]: ≤ 0

ALKQKKIPPPFKPHL
SPOT peptide array binding signal intensity [1]: 43.5
SPOT peptide array binding signal intensity [2]: ≤ 0
SPOT peptide array binding signal intensity [3]: 4
SPOT peptide array binding signal intensity [4]: 43
SPOT peptide array binding signal intensity [5]: 22
SPOT peptide array binding signal intensity [6]: ≤ 0
SPOT peptide array binding signal intensity [7]: ≤ 0
SPOT peptide array binding signal intensity [8]: 7.5
SPOT peptide array binding signal intensity [9]: ≤ 0
SPOT peptide array binding signal intensity [10]: ≤ 0
SPOT peptide array binding signal intensity [11]: ≤ 0
SPOT peptide array binding signal intensity [12]: ≤ 0
SPOT peptide array binding signal intensity [13]: ≤ 0
SPOT peptide array binding signal intensity [14]: ≤ 0
SPOT peptide array binding signal intensity [15]: ≤ 0
SPOT peptide array binding signal intensity [16]: ≤ 0
SPOT peptide array binding signal intensity [17]: 2.5
SPOT peptide array binding signal intensity [18]: 938
SPOT peptide array binding signal intensity [19]: 984
SPOT peptide array binding signal intensity [20]: ≤ 0
SPOT peptide array binding signal intensity [21]: 2
SPOT peptide array binding signal intensity [22]: 589
SPOT peptide array binding signal intensity [23]: 205
SPOT peptide array binding signal intensity [24]: ≤ 0
SPOT peptide array binding signal intensity [25]: 19.5
SPOT peptide array binding signal intensity [26]: 0.5
SPOT peptide array binding signal intensity [27]: 0.5
SPOT peptide array binding signal intensity [28]: ≤ 0
SPOT peptide array binding signal intensity [29]: ≤ 0
SPOT peptide array binding signal intensity [30]: 0.5
